# From PubChem
# Hits are enriched below; roughly 3.5% of the tested compounds scored in any of these assays.
# mHTT-CaM PPI inh: mHTT-calmodulin interaction abrogation; AID 1671202; actives 3.6% (n = 190,000); AlphaScreen His-mHTT/GST-CaM binding, luminescence; inhibition, % at 15 µM; P42858;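 note: 0% = both proteins with DMSO and 100% = one protein alone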
# Pf apPOL inh: Pf-apPOL DNA polymerase inhibition; Recombinant Pf-apPOL, molecular beacon fluorescence, 1.5 h; actives 0.25% (n = 210,000); inhibition, % at 10 µM
# Starred values were filed as active, the others as inactive; i = inactive; nt = no result shown; + = active, no number. Cut-off read from the data, not from the text of the source: active = inhibition above about 50%; inactive = the rest.
SMILES,mHTT-CaM PPI inh,Pf apPOL inh
COc1ccc(C2CC(c3ccc(Cl)cc3)Nc3ncnn32)cc1 (stereo not drawn),29,-6
O=C(c1csc(-c2ccnc(N3CCCCC3)c2)n1)N1CCCC1,-9,0
COc1cccc(/C=C2/N=C(c3ccc(-c4ccccc4)cc3)OC2=O)c1OC,1,-2
CCc1c(C)sc(NC(=O)CSc2n[nH]c(C)c2[N+](=O)[O-])c1C#N,4,-3
CC1(C)C2CCC1(C)C(OCC(O)CN1CCN(c3ccccc3F)CC1)C2 (stereo not drawn),47,-3
Cc1ccc(C)c(N=Cc2cccc([N+](=O)[O-])c2)c1,1,6
Cc1ccc2ccc(C(Nc3ccccn3)c3ccccc3C)c(O)c2n1 (stereo not drawn),68*,-33
Cc1ccc2nc(SCc3cn4cc(Cl)ccc4n3)[nH]c2c1,17,3
COc1ccc(Cl)cc1Nc1nc(-c2ccccn2)cs1,56*,0
Fc1ccc(CN2CCc3nc(Nc4ccc5c(c4)OCO5)ncc3C2)c(F)c1,12,-1
CCCC1CCc2c(sc(NC(=O)c3cccnc3)c2C(N)=O)C1 (stereo not drawn),7,5
Cc1ccc([C@H]2C[C@H](O)[C@@H](n3cc(COC(=O)c4ccccc4)nn3)CN2Cc2cccs2)cc1,100*,0
CC(=O)N1CCc2ccccc2C1C(=O)NC(C)c1ccccc1 (stereo not drawn),-6,-2
O=C(NCCCc1ccccc1)c1cnn2c3c(cnc12)CCCCCC3,1,2
COc1ccc(C2CC(O)(c3ccccc3)Oc3cc(C)c(Cl)c(C)c32)cc1 (stereo not drawn),89*,-3
Cc1ccccc1-n1c(O)c(C=Nc2ccccc2)c2ccccc2c1=O,41,2
c1ccc(Oc2nc(N3CCOCC3)nc3c2CN(Cc2cccs2)CC3)cc1,33,3
NC(=O)C1CCN(C(=O)COc2ccc(Br)cc2Cl)CC1,-5,-4
Cc1ccc(S(=O)(=O)N(CC(=O)Nc2ccccc2F)c2ccccc2C)cc1,82*,-5
CC1(C)CC2CC(C)(CN2C(=O)/C(=C/c2ccco2)NC(=O)c2ccc(Cl)cc2)C1 (stereo not drawn),62*,0
ClC(Cl)(Cl)CCCCn1nnc2ccccc21,100*,-2
O=C(Cc1ccsc1)N1CCCC1c1ccc(Cl)cc1 (stereo not drawn),9,0
CCN(CC)C(=O)CC(c1cc(OC)c(OC)c(OC)c1)c1c(OC)cc(OC)c2c(-c3ccccc3)cc(=O)oc12 (stereo not drawn),69*,9
O=[N+]([O-])C(/C=C(\Cl)[N+](=O)[O-])=C(Nc1ccccc1)Nc1ccccc1,63*,-2
CCOc1ccc2c(c1)C(=O)c1cc(OCC(=O)O)ccc1-2,2,-1
SMILES,mHTT-CaM PPI inh,Pf apPOL inh
COc1ccc(-c2ccc(/C=C3\SC(=N)NC3=O)o2)c([N+](=O)[O-])c1,59*,1
O=[N+]([O-])c1cc(CN2CCOCC2)c2cccnc2c1O,100*,-60
CC(=O)Nc1ccc(S(=O)(=O)NCCSCc2ccc(Cl)c(Cl)c2)cc1,90*,-10
S=C(NCc1ccc2[nH]c3c(c2c1)CCCC3)NC1CCCCC1,40,-3
CC(C)C1C(=O)N(Cc2cn(CCC3OCCCO3)nn2)CCS(=O)(=O)N1Cc1ccc(-c2ccncc2)cc1 (stereo not drawn),17,-7
O=C(NCC(O)C1CCCCC1)c1ccc(Br)cc1 (stereo not drawn),-2,0
O=c1oc2ccc(Cl)cc2n1CNc1ccccc1F,3,63*
CCn1c(N2CCC(C(=O)NCc3cccc(Cl)c3)CC2)cc(=O)n(C)c1=O,59*,-2
CC1CCN(C(=O)C2CCN(c3cnn(Cc4ccccc4)c(=O)c3)CC2)CC1,-4,-6
CCSC1=NC(=O)/C(=C2\C=Cc3ccccc3N2CC)S1,49,-17
CCC(C)c1ccccc1OCC(O)CNC(C)(C)C(C)(C)C (stereo not drawn),100*,-6
COc1cccc(C2CC(=O)C3=C(C2)Nc2ccccc2NC3c2ccc(C(F)(F)F)cc2)c1 (stereo not drawn),53*,-13
COc1cc(C(F)(F)F)nc2ccc(C#CCOC(=O)c3cccs3)cc12,nt,-1
Cc1ccc(NC(=O)C(=O)NCCCn2ccnc2)cc1F,17,-8
O=C(Cn1cnc2scc(-c3ccccc3)c2c1=O)NCc1ccco1,19,-9
CC(NC(=O)CN1CCOCC1)C12CC3CC(CC(C3)C1)C2 (stereo not drawn),-2,-3
CC(=O)N1CCc2c(sc(NC(=O)c3cc(-c4ccccc4)on3)c2C#N)C1,-13,4
c1ccc(C2=NCCn3cccc32)cc1,-4,-6
OC(CI)COC12CC3CC(CC(C3)C1)C2 (stereo not drawn),-10,3
N#CC1=C(S)NC(O)(c2ccccc2)C([n+]2ccccc2)C1c1ccccc1Br (stereo not drawn),77*,-4
Fc1ccc(N2COc3cc4c(cc3C2)OCO4)cc1,9,-6
O=C(Nc1c2c(nn1-c1cccc(Cl)c1)CSC2)c1ccc(Br)o1,10,-4
N#CC1=C(N)N(c2ccc(Br)cc2F)C2=C(C(=O)CCC2)C1c1ccsc1 (stereo not drawn),12,2
O=C(NCc1ccc(N2CCCCC2)cc1)C1CCN(c2nnc3ccccn23)CC1,17,-2
Cn1c(=O)cc2c3c(c(N4CCCCC4)ccc31)C(=O)c1ccccc1-2,55*,-9
SMILES,mHTT-CaM PPI inh,Pf apPOL inh
CN1CCC(NC(=O)c2ccc3c(c2)N(C(=O)c2ccc(F)cc2)CC3)CC1,0,-1
Cc1occc1C(=O)Nc1ccc(Oc2ccccc2)cc1,1,-2
COc1ccc(OC)c(Nc2ncc3c(n2)CCN(Cc2ccccc2OC)C3)c1,59*,-2
CC1(C)CC(=O)C2=C(C1)Nc1ccccc1N(C(=O)C(F)(F)F)C2c1cccnc1 (stereo not drawn),4,63*
CN1C(=O)C2CCCCN2c2ccc(C(=O)NC3CCN(Cc4ccccc4)CC3)cc21 (stereo not drawn),-1,-2
O=C(c1ccc2c(c1)CC(=O)N2Cc1ccccc1)N1CCCCC1,33,-5
COCC(=O)Nc1nn(C)c2c1CC(C)C(=O)N2 (stereo not drawn),-14,-1
COc1ccc(OC)c(Nc2ncc3c(n2)CCN(Cc2cccc(C)c2)C3)c1,64*,-3
Cc1cccc(-c2nccc(C3CCCN(C(=O)C(C)C)C3)n2)c1 (stereo not drawn),6,-6
CCOC(=O)C(C)Oc1ccc2c(C)c(-c3ccc(OC)c(OC)c3)c(=O)oc2c1 (stereo not drawn),-2,-7
O=c1/c(=C/c2ccc(Cl)cc2)sc2nc3cc(Br)cnc3n12,2,-2
Fc1ccc(-c2cc3n(n2)CCCN(Cc2cccc(F)c2)C3)cc1,92*,-5
COc1ccc2c(c1)OC1(C)CC2/C(=C(\C)O)C(=O)N1 (stereo not drawn),4,-3
COC(=O)[C@H](C(C)C)N(CCc1cn(Cc2ccc(C)cc2)nn1)S(=O)(=O)c1ccccc1Br,-1,-7
O=C(CN1CCc2ccccc2C1C(=O)N1CCCCC1)NCc1ccc(F)c(Cl)c1 (stereo not drawn),-6,-1
Oc1ccc2c(c1)c(-c1ccccc1)nn2-c1ccccc1,55*,-3
COc1cccc(N=Cc2c[nH]c3ccccc23)c1,100*,2
